RE007 growth inh = qHTS Assay for Inhibitors of the HIV-1 protein Vpr; AID 651644, 2012; actives 0.21% (n = 360,000); S. pombe RE007 Vpr strain, BacTiter-Glo ATP luminescence, 24 h; Potency, µM (doses to about 92.2 µM), without a hit: at the highest dose activity change, negative = less growth, most hits filed as inhibitors; active means well fitted falling curve with a large enough effect; inconclusive means small, poorly fitted or top-dose-only effect; inactive means no such curve, though single readings can be large or run the other way; further: potency means the concentration at half of the fitted maximal effect; on the % scale 0 is the no-effect control and ±100 the full control effect; nearly all actives have a fitted effect of over 50% in size
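Fission yeast strain RE007, carrying one chromosomally integrated HIV-1 vpr copy, was seeded at OD 0.01 in PMG+AL medium with 23 nL pinned compound. After 24 h at 30 °C and 99% humidity, viability was read by BacTiter-Glo luminescence.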
Shiga inhibitor = A qHTS for Small Molecule Inhibitors of Shiga Toxin; Vero cells, Shiga toxin protein synthesis inhibition reporter; inhibition, % at 38.7 µM; actives 9.2% (n = 290,000); AID 2315, 2010; in the data active means inhibition mostly above about 28%, no sharp cut-off; inactive means mostly below about 43%; further: 0% is about no effect
CHX counter = Cycloheximide Counterscreen for Small Molecule Inhibitors of Shiga Toxin. actives 12% (n = 300,000). max response, %. cell reporter, cycloheximide protein synthesis inhibition counterscreen; in the data active means max response mostly above about 13%, no sharp cut-off; inactive means mostly below about 14%; further: read at 38.3 µM for the half of the compounds with a filed dose; 0% is about no effect
Tb PYK inh = qHTS of Trypanosoma Brucei Inhibitors | pyruvate kinase (Trypanosoma brucei), Q57TT1 | TbPYK enzyme, Kinase-Glo Plus ATP luminescence, 45 min | Potency, µM (highest dose often 76.8 µM), without a hit: at the top dose activity, negative = inhibition, actives largely listed as inhibitors | actives 0.12% (n = 410,000) | AID 624173, 2012; further: potency means the concentration at half of the fitted maximal effect; on the % scale 0 is the no-effect control and ±100 the full control effect; nearly all actives have a fitted effect of over 50% in size
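TbPYK + substrate in 50 mM TEA pH 7.2, 100 mM KCl, 10 mM MgCl2, 0.05% BSA, 0.01% Tween-20; cpd pinned; ADP 130 uM final; 45 min RT; Kinase-Glo Plus 10 min; luminescence endpoint.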
FBPA Giardia inh = qHTS Assay for Inhibitors of Fructose-1,6-bisphosphate Aldolase from Giardia Lamblia; A8B2U2; purified Giardia FBPA; Potency, µM (series often up to 59.6 µM), for the others: at the top dose activity, negative = inhibition, actives largely listed as inhibitors; actives 0.71% (n = 290,000); further: potency means the concentration at half of the fitted maximal effect; on the % scale 0 is the no-effect control and ±100 the full control effect; nearly all actives have a fitted effect of over 55% in size
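Giardia FBPA (40 nM reagent) was preincubated 10 min at RT with compound (up to 57.5 uM final), then substrate plus GAPDH/TPI/NAD/arsenate coupling system with diaphorase/resazurin was added; resorufin fluorescence (525/598 nm) was read after 20 min.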
LmPK inhibitor = qHTS Assay for Inhibitors of Leishmania Mexicana Pyruvate Kinase (LmPK). Potency, µM (highest dose often 57.5 µM), for inactives: at the highest dose activity change, negative = inhibition, actives largely listed as inhibitors. actives 0.37% (n = 290,000). Q27686. purified LmPK, Kinase-Glo ATP luminescence, 1 h. AID 1721, 2009; further: potency means the concentration at half of the fitted maximal effect; on the % scale 0 is the no-effect control and ±100 the full control effect
Target sequence (Q27686 whole entry, looked up): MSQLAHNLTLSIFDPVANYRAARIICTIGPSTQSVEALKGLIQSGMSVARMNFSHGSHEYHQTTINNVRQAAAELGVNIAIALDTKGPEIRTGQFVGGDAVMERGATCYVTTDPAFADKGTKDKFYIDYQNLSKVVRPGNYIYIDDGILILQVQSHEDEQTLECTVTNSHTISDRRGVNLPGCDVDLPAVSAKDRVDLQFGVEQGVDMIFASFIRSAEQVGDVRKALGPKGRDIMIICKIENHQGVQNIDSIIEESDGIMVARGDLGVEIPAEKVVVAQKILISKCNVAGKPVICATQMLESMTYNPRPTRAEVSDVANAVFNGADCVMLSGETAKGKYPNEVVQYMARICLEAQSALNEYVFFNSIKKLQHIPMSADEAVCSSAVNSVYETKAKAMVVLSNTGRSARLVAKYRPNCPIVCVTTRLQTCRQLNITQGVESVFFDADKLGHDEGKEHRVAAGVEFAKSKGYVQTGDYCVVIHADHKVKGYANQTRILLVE
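In 50 mM imidazole pH 7.2 with 7 mM MgCl2, LmPK (0.1 nM) turned over PEP (0.5 mM) and ADP (0.1 mM) for 1 h at room temperature. Luciferase read-out of ATP.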
Starred values were filed as active, the others as inactive; ? = inconclusive; / = no result given; ! = not active in a repeat; [ ] = another dose, or the depositor's remark. The full list was thinned out, with hits kept by preference. Unless noted, the call rests on the fitted dose curve; in most records, active means well fitted curve in the direction sought with a large enough effect; inconclusive means small, poorly fitted or top-dose-only effect, or another doubt; inactive means no such curve, though single readings can be large; an effect the other way counts as inactive or inconclusive.

SMILES	RE007 growth inh	Shiga inhibitor	CHX counter	Tb PYK inh	FBPA Giardia inh	LmPK inhibitor
CCOc1ccc(/C=N/NC(=S)NC2CC3CC2C2C=CCC32)cc1 (stereo unspecified)	-16%	10	4	0%	2%	12%
Cc1ccsc1/C=C1\CCC(C2CCCC2)C1=O (stereo unspecified)	-16%	106*	44*	0%	5%	-7%
O=C1c2cccc3cccc(c23)C(=O)N1CCCc1n[nH]c(=S)n1-c1ccccc1	1%	-3	-3	7.1µM*	7%	-5%
COC(=O)c1ccc(C(=O)NC(=S)Nc2ccc3nc(SC)sc3c2)cc1	15%	11	11*	-9%	2%	-3%
O=C(N/N=C\C=C\c1ccc([N+](=O)[O-])o1)c1cccs1	-10%	100*	33*	1%	-18%	1%
C=CCS(=O)(=O)c1nc2ccccc2s1	-24%	21	44*	0%	-2%	-8%
O=C(Nc1ccncc1)c1ccc2ccccc2c1	-25%	58*	43*	-5%	-4%	-7%
Cc1ccc(-c2nnc(-c3cccc(Br)c3)o2)cc1	-15%	42*	26*	0%	0%	1%
CCN(CC)Cc1c(O)ccc2occ(C(=O)c3ccc(OC)cc3)c12	-3%	19	15*	-11%	3%	0%
C=CCn1c(C)nc2c(cnn2-c2ccccc2)c1=O	11%	19	14*	-3%	11%	-2%
CC(C)C(=O)NC1CC(=O)N(c2ccc3c(c2)OCCO3)C1 (stereo unspecified)	/	/	/	1%	/	/
COc1ccc(CC(=O)Nc2ccc3nc(SC)sc3c2)cc1OC	12%	42	-2	4%	0%	2%
Cc1ccc(C(=O)Cn2c3c(sc2=N)CCCC3)cc1	/	/	/	/	-28%	/
NC(=O)CCC1NC(=O)C(Cc2ccccc2)NC(=O)C(Cc2ccc(O)cc2)NC(=O)CCSSCC(C(=O)N2CCCC2C(=O)NC(CCCN=C(N)N)C(=O)NCC(N)=O)NC(=O)C(CC(N)=O)NC1=O (stereo unspecified)	/	/	/	6%	/	/
COc1c(C)cccc1C(=O)Nc1ccc(CN2CCOCC2)cc1	0%	44*	47*	-5%	-2%	-12%
Cc1c(C(=O)O)oc2c1-c1nn(Cc3ccccc3Cl)cc1CC2	/	/	/	-7%	/	/
CCOc1ccc(-c2cccc(NC(=O)c3ccco3)c2)nn1	-3%	/	/	-1%	/	/
O=c1c(-c2ccccc2)c1-c1ccccc1	/	104*	65*	-6%	4%	2%
COc1cccc(NC(=O)c2ccc3c(c2)OCO3)c1	?	63*	32*	-28%	4%	-29%
O=c1[nH]nc(Cc2ccccc2)c2ccccc12	11%	6	-3	2%	-10%	6%
COc1ccc(C(CC(=O)c2ccc(C)cc2)Nc2ccc([N+](=O)[O-])cc2)cc1 (stereo unspecified)	-6%	19	28*	2%	-7%	-1%
O=C(Nc1ccc2c(c1)OCO2)c1c(F)cccc1F	6%	75*	33*	1%	-6%	-21%
CCOc1ccc(-n2cc(-c3ccccc3)c3c(NCCc4ccccc4)ncnc32)cc1	/	/	/	19%	/	/
COc1ccc(NC(=S)Nc2ccc3nccnc3c2)cc1	-2%	54*	31*	-8%	?	1%
CCN(CC)c1ccc(/C=N\NC(N)=O)cc1	-5%	8	7	-6%	0%	-6%
SMILES	RE007 growth inh	Shiga inhibitor	CHX counter	Tb PYK inh	FBPA Giardia inh	LmPK inhibitor
CCc1ccc(NC(=O)c2ccc3[nH]c(C)c(C)c3c2)cc1	/	/	/	5%[15.4 µM]	/	/
COc1cc(C)c(C)cc1S(=O)(=O)Nc1cccc(-c2ccc(N3CCOCC3)nn2)c1	/	/	/	-5%	/	/
COCCNc1ncnc2ccc(-c3ccc(C(=O)N(C)C)cc3)cc12	/	/	/	/	1%	/
Cc1cc(C)cc(Nc2nc3ccc(C)cc3n3cnnc23)c1	7%	-4	-3	7%	-3%	20%
Cc1ccccc1CC1(CO)CCCN(C(=O)CCN2CCCO2)C1 (stereo unspecified)	-9%	36*	17*	5%	0%	-3%
COC(=O)CN1C(=O)CSc2ccc(S(=O)(=O)Nc3cccc(Cl)c3C)cc21	/	/	/	-6%	/	/
O=C(Nc1ccc(Cl)cc1)N1CCN(c2ccccc2)CC1	3%	24	20*	-3%	-1%	2%
CC(O)(Cc1cccnc1)c1cccs1 (stereo unspecified)	15%	/	/	-4%	/	/
Cc1ccc(C(=O)Nc2nc(C)c(C(=O)Nc3ccc4c(c3)CCC4)s2)cc1	-4%	48*	45*	-10%	-1%	-4%
Cc1cc(C(=O)N2CCc3ccccc32)c2cc(F)ccc2n1	36%	72*	35*	-4%	9%	-4%
C=CCN(CC=C)C(=O)c1c(OC)cccc1OC	-3%	-15	-3	-2%	4%	1%
CC1=NN(C(N)=S)C(=O)C1N=Nc1ccccc1 (stereo unspecified)	-12%	24	5	7%	12%	2%
S=c1[nH]cc(-c2ccccc2)[nH]1	13%	34*	39*	-10%	-10%	-4%
CN(C(=O)c1cccc(NC(=O)Cc2ccc(NC(=O)C3CCN(C(=O)c4ccccc4)CC3)cc2)c1)C1CCCC1	2%	/	/	0%	/	/
Cc1ccc(OCC(O)CNCc2ccc(F)cc2)cc1 (stereo unspecified)	-3%	-2	3	-5%	4%	2%
N#CC1=C(C=Nc2ccccc2O)CCC1	7%	-5	-3	2%	?	-5%
CCOc1ccc(NC(=S)Nc2ccc(Br)cc2Cl)cc1	4%	16	-1	-3%	-7%	-1%
COc1ccc(NC(=O)CN(C)C(C)C(=O)NC(=O)NC2CCCCC2)cc1 (stereo unspecified)	0%	-8	5	-3%	/	3%
Cc1ccc(NC(=O)c2ccc(CSc3ccccn3)cc2)cc1	33%	82*	31*	-7%	-9%	-4%
c1ccc(C2CCC3(CC2)Oc2ccccc2C2CC(c4cccnc4)=NN23)cc1 (stereo unspecified)	/	40*	27*	/	-10%	2%
O=C(O)COc1ccc(/C=C/c2nc(-c3ccccc3O)n[nH]2)cc1	3%	/	7	-3%	-6%	0%
Oc1c(C(c2ccccc2F)N2CCC3(CC2)OCCO3)sc2nc(-c3ccco3)nn12 (stereo unspecified)	/	/	/	4%	/	/
Cc1[nH]c2ccccc2c1/C=N/NC(=O)CNC(=O)c1ccc2c(c1)OCCO2	2%	-1	-3	-16%	-18%	1%
CN(Cc1ccccc1)c1nc2c(S(=O)(=O)c3ccccc3)nnn2c2ccsc12	/	/	/	2%	/	/
C/C(=N/NC(=O)c1ccncc1)c1c[nH]c2ccccc12	-7%	48	7	1%	-13%	-8%
CSc1ccccc1OCc1cc(C(=O)NC2CCOC(C)(C)C2)no1 (stereo unspecified)	?	97*	22*	-5%	3%	3%
CC(=O)c1sc(-c2ccc(Cl)cc2)cc1N	-14%	35*	27*	3%	3%	4%
